Records with an inconclusive call do not appear. Calls of active or inactive are those of the source. Calls come from the whole dose curve; as a rule, active = well fitted cell-killing curve with a large enough effect in the repeat runs; inconclusive = weak or mixed curves; inactive = flat fitted curve, though single readings scatter.
Assay: qHTS RealTime-Glo MT Cell Viability Assay in HepG2 cells - 32 hour (AID 1224877); note: nearly all actives have a fitted effect of over 55% in size
Settings: RealTime-Glo luminescence; series mostly up to 76.8 µM
Procedure, shortened: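 Tox21 10K library screened in qHTS format on HepG2 cells carrying RealTime-Glo reagents. Compounds were added after a 5 h preincubation, and the luminescent signal from continuous culture was measured repeatedly during 40 h treatment.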

| Structure (SMILES) | outcome |
| --- | --- |
| N=C(N)S(=O)O | inactive |
| CC[C@@]1(c2ccccc2)NC(=O)N(C)C1=O | inactive |
| CC(=O)Oc1ccc(C(C)=O)cc1 | inactive |
| Cc1ccc(N)nc1 | inactive |
| CCCOc1ccc(C(=O)OCCN(CC)CC)cc1N | inactive |
| CCCCCCC(O)CO (stereo not drawn) | inactive |
| CC(=O)OC/C=C(/C)CCC=C(C)C | inactive |
| CC(C)(C)OC(=O)c1ccccc1C(=O)O | inactive |
| CC1=C(O)C(=O)CO1 | inactive |
| O=C(O)Cc1ccccc1Oc1ccc(Cl)cc1Cl | inactive |
| O=c1c(O)c(O)c1=O | inactive |
| NCC1CCC(C(=O)Oc2ccc(CCC(=O)O)cc2)CC1 (stereo not drawn) | inactive |
| Cc1cc(=O)oc2cc(O[C@@H]3SC[C@@H](O)[C@H](O)[C@H]3O)ccc12 | inactive |
| CO/N=C(\C(=O)O)c1csc(NC(=O)CCl)n1 | inactive |
| C=CCN1CCc2nc(N)sc2CC1 | inactive |
| COc1ccc2cc(CCC(C)=O)ccc2c1 | inactive |
| CCCCCCCCC1CO1 (stereo not drawn) | inactive |
| Cc1nc2ccc(Cl)cc2[nH]1 | inactive |
| CC(C)c1cc(C(C)C)cc(C(C)C)c1 | inactive |

| Structure (SMILES) | outcome |
| --- | --- |
| COC(=O)c1ccc(NC(C)=O)cc1OC | inactive |
| O=S(=O)(O)c1ccc(Cl)cc1 | inactive |
| C=COCCCCO | inactive |
| C/C(=N\O)c1ccc(OCC(=O)N2CCCCC2)cc1 | inactive |
| Cc1cccc(N)n1 | inactive |
| CCCCCCCCCCCC(C)=O | inactive |
| CN(C)CCc1c[nH]c2ccc(C[C@H]3COC(=O)N3)cc12 | inactive |
| CC(=O)/C=C/C=C1/C2CCC(C2)C1(C)C (stereo not drawn) | inactive |
| Cc1ccc(O)c([N+](=O)[O-])c1 | inactive |
| CCCCN=C(N)N=C(N)N | inactive |
| CN(C)CCC[C@@]1(c2ccc(F)cc2)OCc2cc(C#N)ccc21 | inactive |
| O=C(O)P(=O)(O)O | inactive |
| CC(=O)SCC(CC(=O)c1ccc(C)cc1)C(=O)O (stereo not drawn) | inactive |
| CC(C)(C)C(=O)CCc1ccc(Cl)cc1 | inactive |
| Nc1ccc(C(=O)NCC(=O)O)cc1 | inactive |
| NC(=O)CC[C@@H](N)C(=O)O | inactive |
| C[n+]1ccccc1/C=N/O | inactive |
| COc1cc2nc(N3CCN(C(=O)C4CCCO4)CC3)nc(N)c2cc1OC (stereo not drawn) | inactive |
| COc1cnc(NS(=O)(=O)c2ccc(N)cc2)nc1 | inactive |
